Several values for one entry are separate records, joined by “and”; a condition that tells them apart may be missing. Equal entries are not always repeated. Among all 16,000 compounds or so, about 5,100 (32%) were called active. Not shown: some 25% with an inconclusive outcome. The list shows a part of the results. A number with no mark means an inactive call. Calls follow the shape of the dose curve; as a rule, active = well fitted curve in the direction sought with a large enough effect; inconclusive = small, poorly fitted or top-dose-only effect, or effect the other way; inactive = no such curve, though single readings can be large or run the other way.
The molecules below were run against Cytochrome P450 3A4 (Homo sapiens) (UniProt P08684) (assay: Cytochrome panel assay with activity outcomes). Details: recombinant CYP, pro-luciferin dealkylation, luminescence, p450-cyp3a4; series mostly up to 57.1 µM.
% is scaled to controls: 0 for no effect and ±100 for the full control effect.

Chain of Cytochrome P450 3A4 (Homo sapiens) (P08684 whole entry, looked up): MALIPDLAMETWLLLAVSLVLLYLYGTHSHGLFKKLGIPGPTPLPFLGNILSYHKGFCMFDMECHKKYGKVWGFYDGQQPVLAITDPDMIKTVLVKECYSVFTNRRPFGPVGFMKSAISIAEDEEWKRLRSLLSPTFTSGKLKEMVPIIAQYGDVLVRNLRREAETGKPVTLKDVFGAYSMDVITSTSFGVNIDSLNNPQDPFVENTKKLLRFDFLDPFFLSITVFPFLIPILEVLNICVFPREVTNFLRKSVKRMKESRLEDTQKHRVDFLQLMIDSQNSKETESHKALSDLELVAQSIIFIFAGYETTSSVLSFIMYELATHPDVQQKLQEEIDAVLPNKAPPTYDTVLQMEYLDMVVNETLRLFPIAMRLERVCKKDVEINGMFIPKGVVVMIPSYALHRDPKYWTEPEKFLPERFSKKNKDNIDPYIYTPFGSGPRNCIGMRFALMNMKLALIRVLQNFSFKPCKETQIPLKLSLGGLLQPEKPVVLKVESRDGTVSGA

| Compound | activity, negative = inhibition | AC50 |
| --- | --- | --- |
| CCCc1nnc(NC(=O)CCC(=O)NCc2ccccc2OC)s1 | 2.33% [at 2.29 µM] | – |
| Cn1c(C[C@@H](O)c2nc3ccccc3n2C)nc2ccccc21 | -14.4% [at 11.4 µM] | – |
| CC(=O)O[C@]1(C)N=NC2(CCCCC2)O1 | -7.61% [at 11.4 µM] | – |
| COc1cccc(-c2cncnc2NCc2cnc(C)cn2)c1 | – | 1580 nM (active) |
| C[C@@H](C(=O)Nc1ccc2ccccc2c1)[C@H]1C[C@]1(C)[C@H](NP(=O)(c1ccccc1)c1ccccc1)c1ccccc1 | – | 2000 nM (active) |
| Cc1sc(NC(=O)c2ccco2)c(C(c2cccnc2)N2CCN(C)CC2)c1C (stereo unspecified) | -28.9% [at 2.29 µM] | – |
| CS(=O)(=O)Nc1cccc(-c2nc(NCCN3CCOCC3)c3ccccc3n2)c1 | – | 15800 nM (active) |
| CSc1nnc(-c2ccc(Cl)cc2Cl)o1 | – | inactive |
| COC(=O)c1cc(NS(=O)(=O)c2ccc(N3CCCCC3)c([N+](=O)[O-])c2)cc(C(=O)OC)c1 | – | 2000 nM (active) |
| O=C(O)C(Sc1ccc(Cl)cc1)Sc1ccc(Cl)cc1 | 12.3% [at 11.4 µM] | – |
| C[C@@H](c1ccccc1)N1C(=O)[C@H]2[C@@H]3[C@H](O)[C@H](O)CC(=O)[C@H]3CC[C@H]2C1=O | -24.3% [at 11.4 µM] and -16.6% [at 11.4 µM] | – |
| CCc1ccc(N2C(=O)c3ccc4c5c(ccc(c35)C2=O)CC4)cc1 | – | inactive |
| C=CC[C@@H]1C=C[C@H](O/N=C(\C)CCN2CCc3nc(CC)c(CC)cc3C2)[C@H](CO)O1 | -75.9% [at 11.4 µM] | – |
| CC(NC(=O)CCSc1nc(-c2ccco2)cc(C(F)(F)F)n1)c1ccccc1 (stereo unspecified) | – | 20000 nM (active) |
| CC(C)(C)N1C(=O)[C@H]2[C@H]3[C@H](O)[C@H](O)C/C(=N/NC(=O)OCc4ccccc4)[C@@H]3CC[C@@H]2C1=O | -15% [at 11.4 µM] | – |
| COc1ccc(CNc2ncncc2-c2cccc(C#N)c2)c(OC)c1 | – | 316 nM (active) |
| c1cncc(CNc2ncncc2-c2cccnc2)c1 | – | 2000 nM (active) |
| CCOCc1cnc(C)nc1NCC(=O)c1c(C)[nH]c2ccccc12 | – | inactive |
| COc1cccc([C@H]2Oc3ccc(OC)cc3/C(=N\O[C@@H]3O[C@H](COC(C)=O)[C@H](OC(C)=O)[C@H](OC(C)=O)[C@H]3OC(C)=O)[C@@H]2O)c1 | – | 3160 nM (active) |

Source: PubChem BioAssay AID1851 (National Center for Advancing Translational Sciences (NCATS), 2009)
